Test results from PubChem BioAssay AID1159580 (chemical genetic matrix, 2015).
“And” between values parts separate entries of the source, which are not always exact repeats. Equal values may be shown once. Screen size: about 5,500 compounds; about 2,000 (36%) were called active. About 18% were inconclusive and are not listed. No stated cut-off is given here; in the data, active means normalized growth mostly below about 0.91 (no sharp cut-off); inconclusive means no clear call, values can overlap the other calls; inactive means mostly above about 0.92. This is one part of the list.

Assay: chemical genetic growth profiling, strain panel (AID 1159580);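 further: tested at 20 µM; growth read once vehicle control cultures reached saturation at 30 °C; 1 = growth at the plate median or of vehicle wells; lower values mean less growth of the strain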
Conditions: S. cerevisiae deletion strains, growth OD

Measured: normalized growth

CC(C)(C)NCC(O)c1ccccc1Cl (stereo unspecified)
inactive: locus YAL013W, strain DEP1, hits give low values 0.993 | locus YAL021C, strain ccr4, hits give low values 1.01 | locus YAL026C, strain drs2, hits give low values 1.01 | locus YAL030W, strain snc1, hits give low values 0.979 | locus YAL040C, strain CLN3, hits give low values 0.966 | locus YBL061C, strain skt5, hits give low values 0.991 | locus YBR009C, strain hhf1, hits give low values 0.972 | locus YBR021W, strain FUR4, hits give low values 0.98 | locus YBR023C, strain chs3, hits give low values 0.993 | locus YBR171W, strain sec66, hits give low values 0.989 | locus YBR229C, strain ROT2, hits give low values 0.95 | locus YBR231C, strain swc5, hits give low values 0.989 | locus YBR279W, strain paf1, hits give low values 1 | locus YCL011C, strain gbp2, hits give low values 0.995 | locus YCL016C, strain dcc1, hits give low values 0.988 | locus YCL029C, strain bik1, hits give low values 0.978 | locus YCL061C, strain MRC1 (second series), hits give low values 1.01 | locus YCL061C, strain MRC1, hits give low values 0.992 | locus YCL069W, strain vba3, hits give low values 0.991 | locus YCR088W, strain abp1, hits give low values 0.99 | locus YDL005C, strain med2, hits give low values 1.01 | locus YDL035C, strain GPR1, hits give low values 0.947 | locus YDL040C, strain nat1, hits give low values 0.979 | locus YDL074C, strain BRE1, hits give low values 1.01 | locus YDL101C, strain DUN1, hits give low values 0.987 | locus YDL134C, strain PPH21, hits give low values 0.98 | locus YDL185W, strain tfp1, hits give low values 0.991 | locus YDL192W, strain arf1, hits give low values 0.973 | locus YDR001C, strain nth1, hits give low values 0.978 | locus YDR069C, strain doa4, hits give low values 0.988 | locus YDR101C, strain arx1, hits give low values 0.992 | locus YDR137W, strain rgp1, hits give low values 1.01 | locus YDR150W, strain NUM1, hits give low values 0.976 and 1.01 | locus YDR159W, strain sac3, hits give low values 0.939 | locus YDR162C, strain NBP2, hits give low values 0.979 | locus YDR195W, strain ref2 0.959 | locus YDR297W, strain sur2, hits give low values 1.01 | locus YDR318W, strain mcm21, hits give low values 1 | locus YDR334W, strain swr1, hits give low values 0.996 | locus YDR335W, strain msn5, hits give low values 0.991 | locus YDR363W, strain ESC2, hits give low values 0.999 | locus YDR388W, hits give low values 0.991 | locus YDR392W, strain spt3, hits give low values 0.831 | locus YDR502C, strain sam2, hits give low values 0.965 | locus YEL003W, strain gim4, hits give low values 0.996 | locus YEL037C, strain rad23, hits give low values 0.994 | locus YEL061C, strain CIN8 (second series), hits give low values 0.987 | locus YEL061C, strain CIN8, hits give low values 0.985 | locus YER002W, strain NOP16, hits give low values 0.988 | locus YER015W, strain faa2, hits give low values 0.995 | locus YER016W, strain bim1, hits give low values 0.989 | locus YER110C, hits give low values 0.966 | locus YER111C, strain swi4, hits give low values 0.992 | locus YER155C, strain BEM2 (second series), hits give low values 0.958 | locus YER155C, strain BEM2, hits give low values 1 | locus YER167W, strain BCK2, hits give low values 0.957 | locus YFR010W, strain ubp6, hits give low values 1 | locus YGL078C, strain dbp3, hits give low values 0.982 | locus YGL086W, strain mad1, hits give low values 0.978 | locus YGL167C, strain pmr1, hits give low values 0.989 | locus YGL173C, strain kem1, hits give low values 1.01 | locus YGL227W, strain vid30, hits give low values 0.988 | locus YGL240W, strain doc1, hits give low values 0.981 | locus YGL248W, strain PDE1, hits give low values 0.984 | locus YGL253W, strain hxk2, hits give low values 0.994 | locus YGR078C, strain PAC10, hits give low values 1.01 and 1.02 | locus YGR135W, strain pre9, hits give low values 0.979 | locus YGR229C, strain SMI1, hits give low values 1.01 and 1.03 | locus YGR252W, strain gcn5, hits give low values 0.898 | locus YHR013C, strain ard1, hits give low values 0.952 | locus YHR027C, strain rpn1, hits give low values 0.996 | locus YHR030C, strain SLT2, hits give low values 0.992 and 0.981 | locus YHR079C, strain IRE1 (second series), hits give low values 1 | locus YHR079C, strain IRE1, hits give low values 0.977 | locus YHR094C, strain hxt1, hits give low values 0.991 | locus YHR129C, strain ARP1, hits give low values 0.997 | locus YHR142W, strain chs7, hits give low values 1.02 | locus YHR200W, strain rpn10, hits give low values 1.01 | locus YIL066C, strain RNR3, hits give low values 0.978 | locus YIL073C, strain SPO22, hits give low values 0.972 | locus YIL125W, strain kgd1, hits give low values 0.989 | locus YIR030C, strain dcg1, hits give low values 0.983 | locus YJL092W, strain hpr5, hits give low values 0.997 | locus YJL095W, strain BCK1 (second series), hits give low values 0.996 | locus YJL095W, strain BCK1, hits give low values 1.02 and 0.99 | locus YJL115W, strain asf1, hits give low values 0.987 | locus YJL129C, strain trk1, hits give low values 1 | locus YJL134W, strain LCB3, hits give low values 0.981 | locus YJL154C, strain vps35, hits give low values 0.989 | locus YJL164C, strain tpk1, hits give low values 1.01 | locus YJL166W, strain qcr8, hits give low values 0.987 | locus YJL168C, strain set2, hits give low values 0.995 | locus YJL187C, strain SWE1 (second series), hits give low values 0.994 | locus YJL187C, strain SWE1, hits give low values 0.997 | locus YJR043C, strain POL32, hits give low values 1.03 | locus YJR066W, strain TOR1, hits give low values 0.921
